Test results from PubChem BioAssay AID1159580 (chemical genetic matrix, 2015).
Out of some 5,500 compounds screened, about 2,000 (36%) were called active. Another 18% or so got no clear call; they are omitted. No stated cut-off is given here; in the data, active means normalized growth mostly below about 0.91 (no sharp cut-off); inconclusive means no clear call, values can overlap the other calls; inactive means mostly above about 0.92. This is one part of the list.

Test: chemical genetic growth profiling, strain panel (AID 1159580);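 further: tested at 20 µM; growth read once vehicle control cultures reached saturation at 30 °C; 1 = growth at the plate median or of vehicle wells; lower values mean less growth of the strain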
Conditions: S. cerevisiae deletion strains, growth OD

Measured: normalized growth

CC(=O)Oc1ccc(-c2cc(=O)c3c(OC(C)=O)cc(OC(C)=O)cc3o2)cc1
inactive: locus YAL021C, strain ccr4, hits give low values 0.975 | locus YAL026C, strain drs2, hits give low values 0.947 | locus YAL030W, strain snc1, hits give low values 0.975 | locus YBL061C, strain skt5, hits give low values 0.965 | locus YBR009C, strain hhf1, hits give low values 0.96 | locus YBR023C, strain chs3, hits give low values 0.951 | locus YBR171W, strain sec66, hits give low values 0.955 | locus YBR231C, strain swc5, hits give low values 0.968 | locus YBR279W, strain paf1, hits give low values 0.974 | locus YCL011C, strain gbp2, hits give low values 0.963 | locus YCL016C, strain dcc1, hits give low values 0.974 | locus YCL061C, strain MRC1, hits give low values 0.988 | locus YCL069W, strain vba3, hits give low values 0.964 | locus YCR088W, strain abp1, hits give low values 0.966 | locus YDL005C, strain med2, hits give low values 0.977 | locus YDL040C, strain nat1, hits give low values 0.966 | locus YDR001C, strain nth1, hits give low values 0.965 | locus YDR069C, strain doa4, hits give low values 0.95 | locus YDR137W, strain rgp1, hits give low values 1 | locus YDR159W, strain sac3, hits give low values 0.935 | locus YDR195W, strain ref2 0.942 | locus YDR297W, strain sur2, hits give low values 0.976 | locus YDR334W, strain swr1, hits give low values 0.958 | locus YDR335W, strain msn5, hits give low values 0.982 | locus YDR392W, strain spt3, hits give low values 0.906 | locus YEL003W, strain gim4, hits give low values 0.961 | locus YEL037C, strain rad23, hits give low values 0.952 | locus YEL061C, strain CIN8 (second series), hits give low values 0.958 | locus YER015W, strain faa2, hits give low values 0.984 | locus YER016W, strain bim1, hits give low values 0.976 | locus YER111C, strain swi4, hits give low values 0.953 | locus YER155C, strain BEM2 (second series), hits give low values 0.957 | locus YFR010W, strain ubp6, hits give low values 0.957 | locus YGL167C, strain pmr1, hits give low values 0.965 | locus YGL173C, strain kem1, hits give low values 0.983 | locus YGL227W, strain vid30, hits give low values 0.955 | locus YGL240W, strain doc1, hits give low values 0.962 | locus YGL253W, strain hxk2, hits give low values 0.973 | locus YHR013C, strain ard1, hits give low values 0.92 | locus YHR027C, strain rpn1, hits give low values 0.982 | locus YHR142W, strain chs7, hits give low values 0.973 | locus YJL092W, strain hpr5, hits give low values 0.982 | locus YJL095W, strain BCK1 (second series), hits give low values 0.988 | locus YJL115W, strain asf1, hits give low values 0.954 | locus YJL129C, strain trk1, hits give low values 0.95 | locus YJL154C, strain vps35, hits give low values 0.961 | locus YJL164C, strain tpk1, hits give low values 0.964 | locus YJL166W, strain qcr8, hits give low values 0.971 | locus YJL187C, strain SWE1, hits give low values 0.976 | locus YKL160W, strain elf1, hits give low values 1.01 | locus YKR026C, strain gcn3, hits give low values 0.949 | locus YKR091W, strain srl3, hits give low values 0.97 | locus YLL001W, strain dnm1, hits give low values 0.997 | locus YLL026W, hits give low values 0.973 | locus YLL041C, strain sdh2, hits give low values 0.98 | locus YLR027C, strain aat2, hits give low values 0.96 | locus YLR221C, strain rsa3, hits give low values 0.958 | locus YLR258W, strain gsy2, hits give low values 0.977 | locus YLR262C, strain YPT6 (second series), hits give low values 0.999 | locus YLR320W, strain mms22, hits give low values 0.958 | locus YLR342W, strain FKS1, hits give low values 0.968 | locus YLR357W, strain rsc2, hits give low values 0.902 | locus YLR370C, strain arc18, hits give low values 0.958 | locus YLR384C, strain iki3, hits give low values 0.966 | locus YML120C, strain ndi1, hits give low values 0.967 | locus YMR058W, strain fet3, hits give low values 0.965 | locus YMR125W, strain sto1, hits give low values 0.955 | locus YMR129W, hits give low values 0.967 | locus YMR205C, strain PFK2, hits give low values 0.941 | locus YMR231W, strain pep5, hits give low values 0.975 | locus YNL071W, strain lat1, hits give low values 0.967 | locus YNL209W, strain ssb2, hits give low values 0.979 | locus YNL248C, strain rpa49, hits give low values 0.979 | locus YNL322C, strain KRE1 (second series), hits give low values 0.95 | locus YNR049C, strain mso1, hits give low values 0.953 | locus YOR001W, strain rrp6, hits give low values 0.987 | locus YOR070C, strain gyp1, hits give low values 0.977 | locus YOR080W, strain dia2, hits give low values 0.961 | locus YOR083W, strain WHI5, hits give low values 1.02 | locus YOR106W, strain vam3, hits give low values 0.986 | locus YOR265W, strain rbl2, hits give low values 0.981 | locus YOR270C, strain vph1, hits give low values 0.899 | locus YOR290C, strain snf2, hits give low values 0.899 | locus YPL051W, strain arl3, hits give low values 1 | locus YPL078C, strain atp4, hits give low values 0.984 | locus YPL106C, strain sse1, hits give low values 0.946 | locus YPL240C, strain hsp82, hits give low values 0.987
